Values without a mark were called inactive. Inconclusive results are not listed. Activity calls are given as the source filed them. The call rests on the fitted dose curve; in most records, active means well fitted curve in the direction sought with a large enough effect in the repeat runs; inconclusive means weak or mixed curves; inactive means no such curve, though single readings can be large; an effect the other way counts as inactive or inconclusive.

Data on ten compounds can be found in PubChem BioAssay (Tox21).

The nature of test [1]: A CellTox Green Cytotoxicity Assay to monitor cytotoxicity in HEK293 cells - 40 hour (AID 1224871). Further: nearly all actives have a fitted effect of over 45% in size. Further: potency means the concentration at half of the fitted maximal effect. An outline of the steps:
(§1)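 Real-time, in one plate: 600 HEK293 cells/well with dead-cell DNA dye, pinned compound after 5 h, 37 C incubation over 40 h; viable cells give no appreciable fluorescence.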

Test [2] is described as follows: qHTS RealTime-Glo MT Cell Viability Assay in HEK293 cells - 16 hour (AID 1224872). Further: nearly all actives have a fitted effect of over 50% in size. Further: potency means the concentration at half of the fitted maximal effect. On activity change, negative = cytotoxicity: top concentration of the series differs between compounds. An outline of the steps:
(§2)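 Tox21 10K qHTS, HEK293, 600 cells/well, RealTime-Glo reagent co-dispensed with cells; 5 h preincubation, compound by pintool, 37 C, luminescence at 0–40 h.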
On the technique in general: In qHTS, concentration-response curves come from the screen itself.

Test [3] is described as follows: qHTS RealTime-Glo MT Cell Viability Assay in HepG2 cells - 8 hour (AID 1224873). Further: nearly all actives have a fitted effect of over 55% in size. An outline of the steps:
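HepG2 cells mixed with RealTime-Glo MT reagents (NanoLuc plus cell-permeant prosubstrate) were seeded at 600 cells/well, incubated 5 h at 37 C/5% CO2, then pinned with compounds in DMSO; nonlytic luminescence tracked viability during 40 h treatment.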

Test [4] is described as follows: A CellTox Green Cytotoxicity Assay to monitor cytotoxicity in HEK293 cells - 24 hour (AID 1224875). Further: nearly all actives have a fitted effect of over 45% in size. Further: potency means the concentration at half of the fitted maximal effect. On activity change: series mostly up to about 77 µM. An outline of the steps: as §1
The nature of test [5]: A CellTox Green Cytotoxicity Assay to monitor cytotoxicity in HepG2 cells - 16 hour (AID 1224876). Further: nearly all actives have a fitted effect of over 45% in size. Summed up: (§3)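 Cytotoxicity was tracked as dead-cell DNA fluorescence in HepG2 cells treated with test compounds at 37 C; each time-point value comes from one kinetic series spanning 0, 8, 16, 24, 32 and 40 h.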
Test [6] can be described thus: qHTS RealTime-Glo MT Cell Viability Assay in HepG2 cells - 32 hour (AID 1224877). Further: nearly all actives have a fitted effect of over 55% in size. Summed up:
(§4)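 Cells + NanoLuc/prosubstrate dispensed (600 cells/well) → 5 h at 37 C/5% CO2 → compounds in DMSO transferred → 40 h incubation at 37 C, luminescence read at 0, 8, 16, 24, 32, 40 h.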

Test [7] can be described thus: A CellTox Green Cytotoxicity Assay to monitor cytotoxicity in HepG2 cells - 24 hour (AID 1224878). Further: nearly all actives have a fitted effect of over 45% in size. Summed up: as §3
A short description of test [8]: A CellTox Green Cytotoxicity Assay to monitor cytotoxicity in HepG2 cells - 40 hour (AID 1224879). Further: nearly all actives have a fitted effect of over 40% in size. Summed up: as §3
Test [9] is described as follows: qHTS RealTime-Glo MT Cell Viability Assay in HEK293 cells - 0 hour (AID 1224880). Summed up: (§5)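 Kinetic, non-lysing viability readout. Seed HEK293 (600/well) with reagent, incubate 5 h at 37 C/5% CO2, pin 23 nL compound in DMSO, incubate at 37 C, read luminescence at 0, 8, 16, 24, 32, 40 h.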
Test [10] can be described thus: A CellTox Green Cytotoxicity Assay to monitor cytotoxicity in HEK293 cells - 32 hour (AID 1224881). Further: nearly all actives have a fitted effect of over 40% in size. Further: potency means the concentration at half of the fitted maximal effect. Summed up:
as §1

Test [11] is described as follows: A CellTox Green Cytotoxicity Assay to monitor cytotoxicity in HepG2 cells - 0 hour (AID 1224882). Further: nearly all actives have a fitted effect of over 35% in size. An outline of the steps:
as §3

A short description of test [12]: A CellTox Green Cytotoxicity Assay to monitor cytotoxicity in HEK293 cells - 8 hour (AID 1224884). Further: nearly all actives have a fitted effect of over 35% in size. Summed up: as §1
A short description of test [13]: qHTS RealTime-Glo MT Cell Viability Assay in HepG2 cells - 16 hour (AID 1224885). Further: nearly all actives have a fitted effect of over 50% in size. Summed up:
as §4

Test [14] in a line: qHTS RealTime-Glo MT Cell Viability Assay in HEK293 cells - 24 hour (AID 1224886). Further: nearly all actives have a fitted effect of over 50% in size. Further: potency means the concentration at half of the fitted maximal effect. On activity change, negative = cytotoxicity: top concentration of the series differs between compounds. An outline of the steps:
as §2

Test [15] is described as follows: qHTS RealTime-Glo MT Cell Viability Assay in HEK293 cells - 8 hour (AID 1224887). Further: nearly all actives have a fitted effect of over 50% in size. Further: potency means the concentration at half of the fitted maximal effect. On activity change, negative = cytotoxicity: top concentration of the series differs between compounds. Summed up: as §5
Test [16] can be described thus: A CellTox Green Cytotoxicity Assay to monitor cytotoxicity in HEK293 cells - 16 hour (AID 1224888). Further: nearly all actives have a fitted effect of over 35% in size. Summed up:
as §1

A short description of test [17]: qHTS RealTime-Glo MT Cell Viability Assay in HepG2 cells - 0 hour (AID 1224889). Further: nearly all actives have a fitted effect of over 50% in size. Summed up: as §4
Test [18] is described as follows: A CellTox Green Cytotoxicity Assay to monitor cytotoxicity in HepG2 cells - 8 hour (AID 1224890). Further: nearly all actives have a fitted effect of over 45% in size. An outline of the steps: as §3
The nature of test [19]: A CellTox Green Cytotoxicity Assay to monitor cytotoxicity in HepG2 cells - 32 hour (AID 1224883). Further: nearly all actives have a fitted effect of over 50% in size. Summed up: as §3
Test [20] is described as follows: qHTS RealTime-Glo MT Cell Viability Assay in HEK293 cells - 40 hour (AID 1224874). Further: nearly all actives have a fitted effect of over 50% in size. Further: potency means the concentration at half of the fitted maximal effect. The note with it: RealTime-Glo luminescence; max response: active compounds read low. Summed up:
as §5
On the % scale 0 is the no-effect control and ±100 the full control effect.

For `C=CCOc1ccccc1OCC(O)CNC(C)C` (stereo not drawn), the Potency entry in [1], in test [2], in [3], in test [4], in test [5] and in test [6] was “inactive” each time. Further, the Potency result in test [7], in [8], in [9], in [10], in test [11] and in test [12] was “inactive” each time. In addition, the Potency entry in test [13], in test [14], in test [15], in test [16], in test [17] and in test [18] was “inactive” each time.
In the case of `O=C(O)CNCC(=O)O`, the cytotoxicity increase in [1] is 3.68% [at 6.97 µM]; in test [5], -9.02% [at 6.97 µM]; in test [8], -10.4% [at 6.97 µM]; in [10], 4.03% [at 6.97 µM]; in test [19] it was -4.58% [at 6.97 µM]; in [12], -1.38% [at 6.97 µM]. In [18], the cytotoxicity increase was 3.91% [at 6.97 µM]. The activity change, negative = cytotoxicity in test [2] was -7.32% [at 6.97 µM]; in test [9] it was -1.51% [at 6.97 µM]; in test [14] it was -8.06% [at 6.97 µM]; in test [15], -7.77% [at 6.97 µM]; in [17] it was -5.44% [at 6.97 µM]. The viability change, negative = cytotoxic in [3] was 0.198% [at 6.97 µM]. Also, the activity change in [4] is 3.54% [at 6.97 µM, active compounds read high]; in test [16] it was 2.15% [at 6.97 µM, active compounds read high]. In addition, the activity change, negative = cytotoxic in [6] was 0.774% [at 6.97 µM]; in test [13] it was -0.86% [at 6.97 µM]. In addition, the cytotoxicity in test [7] was -3.31% [at 6.97 µM]; in test [11], -10.6% [at 6.97 µM].
On to `O=C(c1ccc(F)cc1)C1CCN(CCn2c(=S)[nH]c3ccccc3c2=O)CC1`, for which the Potency result in [1], in test [4], in test [5], in test [6], in test [7] and in [10] was “inactive” in each case. For the same compound, the Potency result in test [11], in test [12], in test [16], in [17] and in test [18] was “inactive” in each case. The Potency is 3.38 µM (active) in test [2], 5.35 µM (active) in [20], 7.56 µM (active) in test [14] and 4.77 µM (active) in test [15].
With `CC/C=C\CCOC(=O)CC`, the Potency result in [1], in test [2], in [4], in [5], in test [6] and in test [7] was “inactive” each time. In addition, the Potency result in test [8], in [9], in test [10], in [11], in test [19] and in test [12] was “inactive” each time. In addition, the Potency entry in [13], in test [14], in test [15], in [16], in test [17] and in [18] was “inactive” each time. Also, the max response in test [20] is 0.388%.
On to `CCNc1cc(O)ccc1C`, for which the Potency was 34.3 µM (active) in [1], 38.5 µM (active) in [4] and 34.3 µM (active) in test [10]. Besides, the Potency result in [2], in test [3], in test [5], in test [6], in test [7] and in test [8] was “inactive” throughout. The Potency result in [9], in test [11], in test [19], in [12], in [13] and in test [14] was “inactive” each time. Further, the Potency result in test [17] and in [18] was “inactive” throughout.
On to `COc1cc(Cl)c(OC)cc1N`, for which the Potency entry in test [1], in [2], in [3], in test [4], in test [5] and in test [6] was “inactive” throughout. The Potency result in [7], in test [8], in [10], in [11], in [19] and in [12] was “inactive” each time. Also, the Potency result in [13], in test [14], in test [16] and in [17] was “inactive” throughout.
For `O=C(Nc1ccccc1)c1ccccc1O`, the Potency entry in test [1], in test [2], in test [3], in [4], in [5] and in test [7] was “inactive” in each case. Besides, the Potency entry in test [9], in [10], in [11], in test [12], in [13] and in [15] was “inactive” throughout. In addition, the Potency result in [16] and in test [17] was “inactive” throughout.
Regarding `CN(C)CCN(Cc1ccc(Cl)cc1)c1ccccn1`, the Potency result in [1], in test [2], in test [4], in test [5], in test [6] and in test [7] was “inactive” each time. Further, the Potency entry in [8], in [10], in test [11], in [19], in [12] and in [13] was “inactive” throughout. In addition, the Potency entry in test [14], in test [15], in test [16] and in test [17] was “inactive” throughout. Moreover, the max response in test [20] is -11%.
Turning to `NC(N)=NCCC[C@H](N)C(=O)O`, the cytotoxicity increase in [1] was -21.8% [at 6.97 µM]; in [5], -5.32% [at 6.97 µM]; in [8] it was -3.66% [at 6.97 µM]; in test [10], -21.7% [at 6.97 µM]; in [12] it was -18% [at 6.97 µM]. The activity change, negative = cytotoxicity in test [2] was 5.7% [at 6.97 µM]; in [9], 14% [at 6.97 µM]; in test [14], 4.77% [at 6.97 µM]; in [15], 6.66% [at 6.97 µM]; in test [17] it was 0.79% [at 6.97 µM]. The max response in test [20] is 2.97%. For the same compound, the activity change in test [4] is -20.5% [at 6.97 µM, active compounds read high]; in [16], -19.2% [at 6.97 µM, active compounds read high]. The activity change, negative = cytotoxic in test [6] was 2.81% [at 6.97 µM]; in test [13], 0.73% [at 6.97 µM]. Also, the cytotoxicity in test [7] was -6.35% [at 6.97 µM]; in [11], 1.18% [at 6.97 µM].
With `CCO[C@H](Cc1ccc(OCCc2ccc(OS(C)(=O)=O)cc2)cc1)C(=O)O`, the Potency entry in [1], in test [2], in test [3], in test [4], in test [5] and in test [6] was “inactive” throughout. For the same compound, the Potency result in [7], in [8], in test [10], in test [12], in [13] and in test [14] was “inactive” throughout. Besides, the Potency entry in test [15], in test [16], in test [17] and in [18] was “inactive” in each case.
